# Source: paper PMC7862700, “An all-to-all approach to the identification of sequence-specific readers for epigenetic DNA modifications on cytosine”
# Legend:
# Test in all cases: DAPPL (digital affinity profiling via proximity ligation, sequencing); 10 mM Tris-HCl pH 7.5, 50 mM NaCl, 1 mM DTT, 4% glycerol, room temperature, 30 min; GST-TFs on glutathione beads, 16-mer random dsDNA library, 0.1% formaldehyde crosslink after washing; high values mean tight binding
# [1] = molecular target: T1, FLI1 (Homo sapiens, UniProt Q01543 1-452); conditions: protein: recombinant; tags: N-terminal GST; dsDNA, one strand shown
# T1 sequence: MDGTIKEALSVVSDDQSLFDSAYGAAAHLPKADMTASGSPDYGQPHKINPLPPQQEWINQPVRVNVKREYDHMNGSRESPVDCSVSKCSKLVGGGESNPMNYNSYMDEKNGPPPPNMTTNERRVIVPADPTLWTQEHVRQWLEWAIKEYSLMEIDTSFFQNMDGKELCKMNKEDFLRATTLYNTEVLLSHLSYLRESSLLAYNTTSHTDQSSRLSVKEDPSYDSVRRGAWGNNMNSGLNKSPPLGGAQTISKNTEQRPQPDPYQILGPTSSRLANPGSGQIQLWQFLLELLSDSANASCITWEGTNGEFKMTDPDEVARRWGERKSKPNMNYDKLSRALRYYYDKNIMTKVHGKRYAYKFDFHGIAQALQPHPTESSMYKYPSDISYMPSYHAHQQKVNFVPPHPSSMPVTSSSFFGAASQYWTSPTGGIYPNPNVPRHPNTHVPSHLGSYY
# Outline: (§1)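 Each value of binding signal is a hexamer's read frequency for a factor divided by the same hexamer's frequency in the tag-only sample. Barcoded, bead-captured GST fusions of human transcription factors made in yeast were pooled with that sample and incubated with 200 nmole of a random double-stranded 16-mer DNA library in Tris/NaCl/DTT/glycerol buffer at room temperature for 30 min. Washing, 0.1% formaldehyde crosslinking, proximity ligation, PCR and Illumina NextSeq500 sequencing followed.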
# [2] = molecular target: T2, ELK1 (Homo sapiens, UniProt P19419 1-428); conditions: protein: recombinant; tags: N-terminal GST; dsDNA, one strand shown
# T2 sequence: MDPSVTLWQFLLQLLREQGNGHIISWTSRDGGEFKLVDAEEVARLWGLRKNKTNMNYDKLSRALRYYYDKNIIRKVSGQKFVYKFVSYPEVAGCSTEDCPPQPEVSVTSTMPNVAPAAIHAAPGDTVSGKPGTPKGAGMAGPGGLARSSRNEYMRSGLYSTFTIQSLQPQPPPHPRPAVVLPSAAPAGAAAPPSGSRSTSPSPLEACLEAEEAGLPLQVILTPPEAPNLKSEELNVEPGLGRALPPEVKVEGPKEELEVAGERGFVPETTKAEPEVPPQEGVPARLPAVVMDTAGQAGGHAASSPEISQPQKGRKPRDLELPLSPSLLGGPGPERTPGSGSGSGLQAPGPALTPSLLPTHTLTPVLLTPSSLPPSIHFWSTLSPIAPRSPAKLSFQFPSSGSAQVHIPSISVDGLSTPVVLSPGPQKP
# Outline: as §1
# [3] = molecular target: T3, GABPA (Homo sapiens, UniProt Q06546 1-454); conditions: protein: recombinant; tags: N-terminal GST; dsDNA, one strand shown
# T3 sequence: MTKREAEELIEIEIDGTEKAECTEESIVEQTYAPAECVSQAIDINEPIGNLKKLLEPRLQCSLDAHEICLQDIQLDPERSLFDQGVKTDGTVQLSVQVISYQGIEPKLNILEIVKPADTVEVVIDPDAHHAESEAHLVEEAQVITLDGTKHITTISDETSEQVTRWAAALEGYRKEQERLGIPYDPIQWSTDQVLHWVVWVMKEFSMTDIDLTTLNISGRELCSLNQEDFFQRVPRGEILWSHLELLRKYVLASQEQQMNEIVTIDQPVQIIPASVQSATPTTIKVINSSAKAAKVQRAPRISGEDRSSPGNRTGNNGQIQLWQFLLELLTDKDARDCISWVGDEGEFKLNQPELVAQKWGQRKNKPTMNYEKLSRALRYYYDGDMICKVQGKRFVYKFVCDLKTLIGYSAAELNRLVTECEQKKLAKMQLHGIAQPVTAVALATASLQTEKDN
# Outline: as §1
# [4] = molecular target: T4, ERG (Homo sapiens, UniProt P11308 1-479); conditions: protein: recombinant; tags: N-terminal GST; dsDNA, one strand shown
# T4 sequence: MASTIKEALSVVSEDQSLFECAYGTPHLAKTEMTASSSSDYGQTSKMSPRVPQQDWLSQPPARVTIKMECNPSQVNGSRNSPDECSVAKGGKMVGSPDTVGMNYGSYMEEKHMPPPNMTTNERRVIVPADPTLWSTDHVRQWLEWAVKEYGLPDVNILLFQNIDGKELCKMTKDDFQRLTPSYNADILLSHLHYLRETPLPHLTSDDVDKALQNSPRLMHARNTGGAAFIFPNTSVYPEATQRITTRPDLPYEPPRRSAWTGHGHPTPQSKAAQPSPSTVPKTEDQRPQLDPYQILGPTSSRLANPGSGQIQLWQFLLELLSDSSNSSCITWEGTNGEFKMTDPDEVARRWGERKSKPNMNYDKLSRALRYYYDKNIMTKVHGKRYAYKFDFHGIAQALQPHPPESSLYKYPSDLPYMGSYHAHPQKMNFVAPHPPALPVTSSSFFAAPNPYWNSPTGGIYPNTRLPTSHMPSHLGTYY
# Outline: as §1
# [5] = molecular target: ELF1 (Homo sapiens, UniProt P32519 1-619); conditions: protein: recombinant; tags: N-terminal GST; dsDNA, one strand shown
# Outline: as §1
# [6] = molecular target: T5, EHF (Homo sapiens, UniProt Q9NZC4 1-300); conditions: protein: recombinant; tags: N-terminal GST; dsDNA, one strand shown
# T5 sequence: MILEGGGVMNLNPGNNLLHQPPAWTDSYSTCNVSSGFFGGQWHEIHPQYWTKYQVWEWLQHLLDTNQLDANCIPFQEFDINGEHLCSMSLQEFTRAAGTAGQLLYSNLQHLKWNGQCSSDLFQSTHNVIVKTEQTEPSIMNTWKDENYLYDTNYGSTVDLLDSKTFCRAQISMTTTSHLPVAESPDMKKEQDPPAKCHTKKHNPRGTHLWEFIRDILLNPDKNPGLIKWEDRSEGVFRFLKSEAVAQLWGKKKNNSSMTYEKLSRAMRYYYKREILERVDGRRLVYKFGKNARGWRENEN
# Outline: as §1
# [7] = molecular target: SPI1 (Homo sapiens, UniProt P17947 1-270); conditions: protein: recombinant; tags: N-terminal GST; dsDNA, one strand shown
# Outline: as §1
# [8] = molecular target: SPIB (Homo sapiens, UniProt Q01892 1-262); conditions: protein: recombinant; tags: N-terminal GST; dsDNA, one strand shown
# Outline: as §1
# [9] = molecular target: T6, ELK3 (Homo sapiens, UniProt P41970 1-407); conditions: protein: recombinant; tags: N-terminal GST; dsDNA, one strand shown
# T6 sequence: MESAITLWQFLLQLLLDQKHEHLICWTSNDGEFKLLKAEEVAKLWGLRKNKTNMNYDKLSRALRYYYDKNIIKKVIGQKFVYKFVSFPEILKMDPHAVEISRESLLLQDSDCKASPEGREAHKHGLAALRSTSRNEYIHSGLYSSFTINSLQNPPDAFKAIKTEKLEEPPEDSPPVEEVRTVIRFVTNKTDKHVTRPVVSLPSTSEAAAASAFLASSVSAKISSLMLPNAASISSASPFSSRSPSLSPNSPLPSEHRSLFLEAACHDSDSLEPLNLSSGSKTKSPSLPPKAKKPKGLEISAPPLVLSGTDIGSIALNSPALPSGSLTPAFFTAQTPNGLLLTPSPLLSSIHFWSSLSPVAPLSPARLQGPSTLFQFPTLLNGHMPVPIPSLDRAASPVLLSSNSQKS
# Outline: as §1
# [10] = molecular target: T7, FEV (Homo sapiens, UniProt Q99581 1-238); conditions: protein: recombinant; tags: N-terminal GST; dsDNA, one strand shown
# T7 sequence: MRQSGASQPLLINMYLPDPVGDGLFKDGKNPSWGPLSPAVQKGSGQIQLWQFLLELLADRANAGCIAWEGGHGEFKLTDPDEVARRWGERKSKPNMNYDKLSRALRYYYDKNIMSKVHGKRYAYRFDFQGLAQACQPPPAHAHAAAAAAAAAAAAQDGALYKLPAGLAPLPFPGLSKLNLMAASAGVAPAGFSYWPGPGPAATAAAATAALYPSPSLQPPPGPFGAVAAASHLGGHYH
# Outline: as §1
# [11] = molecular target: ETV5 (Homo sapiens, UniProt P41161 1-510); conditions: protein: recombinant; tags: N-terminal GST; dsDNA, one strand shown
# Outline: as §1
# [12] = molecular target: HSF1 (Homo sapiens, UniProt Q00613 1-529); conditions: protein: recombinant; tags: N-terminal GST; chain copies: 3; dsDNA, one strand shown
# Outline: as §1
# [13] = molecular target: T8, SPIC (Homo sapiens, UniProt Q8N5J4 1-248); conditions: protein: recombinant; tags: N-terminal GST; dsDNA, one strand shown
# T8 sequence: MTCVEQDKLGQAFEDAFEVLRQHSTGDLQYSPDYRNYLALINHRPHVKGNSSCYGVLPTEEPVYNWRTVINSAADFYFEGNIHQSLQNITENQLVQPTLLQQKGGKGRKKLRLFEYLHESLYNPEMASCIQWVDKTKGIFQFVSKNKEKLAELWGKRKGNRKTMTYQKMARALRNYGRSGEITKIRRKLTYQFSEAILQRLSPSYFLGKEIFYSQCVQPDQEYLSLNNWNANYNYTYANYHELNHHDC
# Outline: as §1
# [14] = molecular target: ELF4 (Homo sapiens, UniProt Q99607 1-663); conditions: protein: recombinant; tags: N-terminal GST; dsDNA, one strand shown
# Outline: as §1
# [15] = molecular target: T9, ELK4 (Homo sapiens, UniProt P28324-2 1-405); conditions: protein: recombinant; tags: N-terminal GST; dsDNA, one strand shown
# T9 sequence: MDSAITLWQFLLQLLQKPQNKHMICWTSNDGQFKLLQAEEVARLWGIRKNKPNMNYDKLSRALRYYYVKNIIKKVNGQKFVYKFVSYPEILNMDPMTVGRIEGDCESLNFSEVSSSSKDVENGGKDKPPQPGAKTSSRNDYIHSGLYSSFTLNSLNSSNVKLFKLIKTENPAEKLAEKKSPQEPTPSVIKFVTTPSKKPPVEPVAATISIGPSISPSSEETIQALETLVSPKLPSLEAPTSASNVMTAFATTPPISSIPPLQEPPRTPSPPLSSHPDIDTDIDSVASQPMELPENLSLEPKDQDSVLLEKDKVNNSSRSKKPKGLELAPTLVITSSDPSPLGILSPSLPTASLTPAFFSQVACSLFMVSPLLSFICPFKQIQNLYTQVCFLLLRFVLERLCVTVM
# Outline: as §1
# [16] = molecular target: T10, ETV2 (Homo sapiens, UniProt O00321 1-342); conditions: protein: recombinant; tags: N-terminal GST; dsDNA, one strand shown
# T10 sequence: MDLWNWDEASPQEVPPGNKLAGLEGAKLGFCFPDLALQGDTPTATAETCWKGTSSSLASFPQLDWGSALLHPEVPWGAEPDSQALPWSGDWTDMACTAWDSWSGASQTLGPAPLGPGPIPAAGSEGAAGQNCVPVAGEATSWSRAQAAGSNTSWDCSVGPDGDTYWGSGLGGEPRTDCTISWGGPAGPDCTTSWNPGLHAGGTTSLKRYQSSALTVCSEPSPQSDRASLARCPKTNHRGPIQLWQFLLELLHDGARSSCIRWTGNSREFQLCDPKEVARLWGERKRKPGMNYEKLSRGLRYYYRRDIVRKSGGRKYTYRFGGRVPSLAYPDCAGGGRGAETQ
# Outline: as §1
# [17] = molecular target: T11, ELF3 (Homo sapiens, UniProt P78545 1-371); conditions: protein: recombinant; tags: N-terminal GST; dsDNA, one strand shown
# T11 sequence: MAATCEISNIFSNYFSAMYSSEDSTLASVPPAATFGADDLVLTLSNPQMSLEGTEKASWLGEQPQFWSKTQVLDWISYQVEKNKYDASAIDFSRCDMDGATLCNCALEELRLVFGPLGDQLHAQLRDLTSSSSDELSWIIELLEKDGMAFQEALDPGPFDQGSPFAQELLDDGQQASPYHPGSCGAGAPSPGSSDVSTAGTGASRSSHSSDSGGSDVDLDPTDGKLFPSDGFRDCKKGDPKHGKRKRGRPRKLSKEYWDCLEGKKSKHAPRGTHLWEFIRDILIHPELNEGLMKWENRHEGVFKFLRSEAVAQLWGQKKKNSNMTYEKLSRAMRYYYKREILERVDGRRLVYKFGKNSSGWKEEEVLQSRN
# Outline: as §1
# [18] = molecular target: CRX (Homo sapiens, UniProt O43186 1-299); conditions: protein: recombinant; tags: N-terminal GST; dsDNA, one strand shown
# Outline: as §1
# [19] = molecular target: ETV1 (Homo sapiens, UniProt P50549 1-477); conditions: protein: recombinant; tags: N-terminal GST; dsDNA, one strand shown
# Outline: as §1
# Chain of ELF4 (Q99607 whole entry): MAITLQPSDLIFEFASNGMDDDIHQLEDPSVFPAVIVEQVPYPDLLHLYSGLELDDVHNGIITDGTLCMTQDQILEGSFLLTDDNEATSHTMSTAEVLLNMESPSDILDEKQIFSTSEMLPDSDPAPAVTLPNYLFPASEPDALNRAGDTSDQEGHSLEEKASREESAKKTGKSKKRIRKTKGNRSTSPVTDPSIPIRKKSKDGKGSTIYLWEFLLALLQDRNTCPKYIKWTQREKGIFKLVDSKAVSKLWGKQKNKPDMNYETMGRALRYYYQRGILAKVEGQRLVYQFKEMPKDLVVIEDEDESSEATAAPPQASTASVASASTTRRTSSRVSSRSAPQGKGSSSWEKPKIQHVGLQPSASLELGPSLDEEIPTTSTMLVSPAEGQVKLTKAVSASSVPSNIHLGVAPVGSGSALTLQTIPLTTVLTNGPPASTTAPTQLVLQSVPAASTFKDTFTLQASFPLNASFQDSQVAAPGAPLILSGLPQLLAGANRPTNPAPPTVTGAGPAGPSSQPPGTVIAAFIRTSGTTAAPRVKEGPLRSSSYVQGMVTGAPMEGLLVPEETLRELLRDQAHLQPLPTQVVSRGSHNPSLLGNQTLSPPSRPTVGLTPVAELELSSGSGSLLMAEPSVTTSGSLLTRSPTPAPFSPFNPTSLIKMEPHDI
# Chain of ETV5 (P41161 whole entry): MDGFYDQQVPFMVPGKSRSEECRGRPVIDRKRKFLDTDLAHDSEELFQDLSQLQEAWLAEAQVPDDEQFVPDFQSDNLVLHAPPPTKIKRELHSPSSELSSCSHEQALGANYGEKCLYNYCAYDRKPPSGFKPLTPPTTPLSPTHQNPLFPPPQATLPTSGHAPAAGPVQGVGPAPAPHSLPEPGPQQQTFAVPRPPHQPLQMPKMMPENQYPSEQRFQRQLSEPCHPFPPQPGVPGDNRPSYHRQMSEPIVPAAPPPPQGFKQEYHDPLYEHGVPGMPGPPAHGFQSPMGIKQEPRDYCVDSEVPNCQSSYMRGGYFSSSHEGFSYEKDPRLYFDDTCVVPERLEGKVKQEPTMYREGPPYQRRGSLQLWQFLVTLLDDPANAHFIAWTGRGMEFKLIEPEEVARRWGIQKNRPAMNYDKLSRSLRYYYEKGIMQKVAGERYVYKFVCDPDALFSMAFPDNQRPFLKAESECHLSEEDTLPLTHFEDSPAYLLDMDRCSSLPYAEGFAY
# Chain of ELF1 (P32519 whole entry): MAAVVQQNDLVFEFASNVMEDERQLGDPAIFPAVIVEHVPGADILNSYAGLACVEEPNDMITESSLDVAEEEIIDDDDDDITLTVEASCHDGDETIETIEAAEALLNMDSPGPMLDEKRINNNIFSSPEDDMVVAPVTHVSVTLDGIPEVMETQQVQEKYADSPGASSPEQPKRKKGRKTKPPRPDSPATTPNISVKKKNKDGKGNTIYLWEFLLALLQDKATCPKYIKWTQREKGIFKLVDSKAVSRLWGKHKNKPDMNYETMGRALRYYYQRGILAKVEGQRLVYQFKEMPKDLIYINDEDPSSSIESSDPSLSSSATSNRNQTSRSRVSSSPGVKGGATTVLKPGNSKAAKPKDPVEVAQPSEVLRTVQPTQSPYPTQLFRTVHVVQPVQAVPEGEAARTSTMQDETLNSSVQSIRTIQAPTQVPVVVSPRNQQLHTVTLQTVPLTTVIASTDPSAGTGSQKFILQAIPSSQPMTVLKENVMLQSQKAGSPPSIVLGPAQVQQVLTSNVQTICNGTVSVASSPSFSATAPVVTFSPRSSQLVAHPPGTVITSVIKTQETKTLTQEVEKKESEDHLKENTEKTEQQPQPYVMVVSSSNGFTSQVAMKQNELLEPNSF
# Chain of HSF1 (Q00613 whole entry): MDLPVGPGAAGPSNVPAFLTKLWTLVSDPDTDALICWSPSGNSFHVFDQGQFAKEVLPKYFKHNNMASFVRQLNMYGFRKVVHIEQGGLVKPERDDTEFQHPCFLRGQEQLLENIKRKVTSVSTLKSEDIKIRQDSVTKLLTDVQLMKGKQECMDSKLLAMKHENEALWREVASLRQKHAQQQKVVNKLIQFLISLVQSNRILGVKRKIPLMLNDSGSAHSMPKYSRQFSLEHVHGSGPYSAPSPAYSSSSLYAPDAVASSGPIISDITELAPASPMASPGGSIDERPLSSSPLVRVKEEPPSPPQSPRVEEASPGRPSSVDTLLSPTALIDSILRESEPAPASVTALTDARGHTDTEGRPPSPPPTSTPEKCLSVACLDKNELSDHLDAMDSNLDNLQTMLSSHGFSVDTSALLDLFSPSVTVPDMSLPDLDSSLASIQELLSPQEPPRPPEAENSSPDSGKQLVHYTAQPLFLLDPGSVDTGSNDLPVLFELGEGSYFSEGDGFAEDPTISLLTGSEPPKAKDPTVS
# Chain of CRX (O43186 whole entry): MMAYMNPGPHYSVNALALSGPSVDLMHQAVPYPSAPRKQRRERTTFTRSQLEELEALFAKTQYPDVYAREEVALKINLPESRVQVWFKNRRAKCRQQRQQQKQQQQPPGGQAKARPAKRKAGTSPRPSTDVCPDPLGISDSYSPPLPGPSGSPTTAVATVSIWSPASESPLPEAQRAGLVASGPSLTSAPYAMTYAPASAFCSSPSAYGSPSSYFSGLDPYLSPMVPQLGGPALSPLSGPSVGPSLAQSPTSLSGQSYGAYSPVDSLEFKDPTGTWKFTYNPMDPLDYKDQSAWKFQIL
# Chain of SPIB (Q01892 whole entry): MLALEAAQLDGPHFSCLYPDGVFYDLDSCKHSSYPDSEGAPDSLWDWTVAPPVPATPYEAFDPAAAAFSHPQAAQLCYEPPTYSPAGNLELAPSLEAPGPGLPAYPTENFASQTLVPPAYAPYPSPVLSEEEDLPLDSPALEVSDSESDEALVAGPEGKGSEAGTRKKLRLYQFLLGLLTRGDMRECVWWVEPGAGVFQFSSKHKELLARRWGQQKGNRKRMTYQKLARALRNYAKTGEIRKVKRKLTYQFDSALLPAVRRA
# Chain of ETV1 (P50549 whole entry): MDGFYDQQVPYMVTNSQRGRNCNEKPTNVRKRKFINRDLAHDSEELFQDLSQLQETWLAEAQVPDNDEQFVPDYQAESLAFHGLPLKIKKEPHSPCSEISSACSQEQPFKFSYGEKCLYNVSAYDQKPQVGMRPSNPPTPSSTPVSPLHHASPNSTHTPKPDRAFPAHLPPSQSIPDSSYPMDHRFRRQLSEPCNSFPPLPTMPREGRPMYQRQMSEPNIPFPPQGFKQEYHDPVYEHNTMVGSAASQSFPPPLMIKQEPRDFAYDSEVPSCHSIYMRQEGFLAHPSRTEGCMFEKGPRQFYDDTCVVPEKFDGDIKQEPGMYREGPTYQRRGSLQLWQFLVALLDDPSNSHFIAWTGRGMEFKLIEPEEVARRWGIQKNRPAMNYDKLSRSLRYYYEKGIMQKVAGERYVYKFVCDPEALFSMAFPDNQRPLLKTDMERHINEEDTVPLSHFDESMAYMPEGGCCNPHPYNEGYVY
sequence,measurement,setting,value
GCTCCC,binding signal,[1],"1.37 fold enrichment (6-mer frequency, TF over GST control)"
same,binding signal,[2],"1.28 fold enrichment (6-mer frequency, TF over GST control)"
same,binding signal,[3],"1.34 fold enrichment (6-mer frequency, TF over GST control)"
same,binding signal,[4],"1.33 fold enrichment (6-mer frequency, TF over GST control)"
same,binding signal,[5],"1.37 fold enrichment (6-mer frequency, TF over GST control)"
same,binding signal,[6],"1.33 fold enrichment (6-mer frequency, TF over GST control)"
same,binding signal,[7],"1.26 fold enrichment (6-mer frequency, TF over GST control)"
same,binding signal,[8],"1.28 fold enrichment (6-mer frequency, TF over GST control)"
same,binding signal,[9],"1.18 fold enrichment (6-mer frequency, TF over GST control)"
same,binding signal,[10],"1.28 fold enrichment (6-mer frequency, TF over GST control)"
same,binding signal,[11],"1.39 fold enrichment (6-mer frequency, TF over GST control)"
same,binding signal,[12],"1.07 fold enrichment (6-mer frequency, TF over GST control)"
same,binding signal,[13],"1.16 fold enrichment (6-mer frequency, TF over GST control)"
same,binding signal,[14],"1.32 fold enrichment (6-mer frequency, TF over GST control)"
same,binding signal,[15],"1.4 fold enrichment (6-mer frequency, TF over GST control)"
same,binding signal,[16],"1.32 fold enrichment (6-mer frequency, TF over GST control)"
same,binding signal,[17],"1.35 fold enrichment (6-mer frequency, TF over GST control)"
same,binding signal,[18],"1.04 fold enrichment (6-mer frequency, TF over GST control)"
same,binding signal,[19],"1.24 fold enrichment (6-mer frequency, TF over GST control)"
